Consider 90 molecules from PubChem BioAssay AID652039 (The Scripps Research Institute Molecular Screening Center, 2013).

Structures are written as SMILES. Several values for one entry are separate records, joined by “and”; a condition that tells them apart may be missing. Equal values may be shown once. About 3,300 (0.89%) of roughly 370,000 compounds were called active. For the sample, actives were picked, then their nearest neighbours and some compounds at random. A number with no mark means an inactive call.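 The calls were made as follows: active = activation above the mean of all tested compounds plus 3 SD, computed per campaign excluding outliers beyond control limits (cut at about 13% in these data); inactive = the rest.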

The target of this assay is Kallikrein-7 (Homo sapiens) (UniProt P49862). The experiment in a line: activation of human kallikrein-7 proenzyme – biochemical, fluorescence intensity, primary screen (AID 652039). The settings on record: purified proKLK7, EDANS-DABCYL substrate fluorescence; at 7 µM; hits give high values; 100% is mature enzyme control, 0% vehicle.
Kallikrein-7 (Homo sapiens), sequence (P49862 whole entry, looked up): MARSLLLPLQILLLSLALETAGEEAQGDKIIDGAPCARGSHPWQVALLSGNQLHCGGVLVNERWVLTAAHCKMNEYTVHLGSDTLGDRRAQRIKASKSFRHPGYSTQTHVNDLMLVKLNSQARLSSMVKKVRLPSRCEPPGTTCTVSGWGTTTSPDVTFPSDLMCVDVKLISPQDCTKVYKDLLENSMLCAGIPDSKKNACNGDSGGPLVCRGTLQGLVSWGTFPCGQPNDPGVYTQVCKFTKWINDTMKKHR
With `Cc1cc(OCC(=O)NCC(O)c2ccccc2)c2c(C)c(C)c(=O)oc2c1` (stereo not given), the activation was 0.58%.

In the case of `CCCCOCCCNC(=O)C[C@H]1C[C@@]2(C(=O)OC)C(=C[C@H](C(C)(C)C)O[C@@H]2C)N(CCc2ccc(OC)c(OC)c2)C1=O`, the activation was -0.83%.

For the molecule `COc1ccc2c3c(c(=O)oc2c1OCC(=O)C(C)(C)C)CCCC3`, the activation is 2.75%.

As to `Cc1ccc(C(=O)c2coc3ccc(O)c(CN(C)C)c23)cc1`, the activation is 0.08%.

For `COc1ccc(C(=O)N2CCCN(C)CC2)c(OC)c1`, the activation is -0.04%.

Take `CCCSc1ncccc1C(=O)O`: the activation is 0.67%.

As for `CC(=O)N1CCN(S(=O)(=O)c2cccc(C(=O)NC3CCC(C)CC3)c2)CC1` (stereo not given), the activation is -0.34%.

Consider `N#CC1=C(N)Oc2c(sc3ccccc23)C1c1ccco1` (stereo not given), for which the activation is 15% (active).

For `COc1ccc(CNC(=O)COC(=O)C(CCSC)N2C(=O)c3ccccc3C2=O)cc1` (stereo not given), the activation was 0.41%.

As to `CC1(C)CC(=O)c2cc(OCC(=O)NCC3CCCO3)ccc2O1` (stereo not given), the activation was 54.2% (active).

As to `O=C(CSc1nnc(-c2ccccc2)n1Cc1ccco1)Nc1ccccc1-c1ccccc1`, the activation is 0.13%.

`CC(C)Oc1ccc(CCc2nnc(SCC(=O)O)n2-c2ccccc2)cc1`: the activation is 0.35%.

As to `Cc1c(NC(=O)C(C)OC(=O)c2ccccc2O)c(=O)n(-c2ccccc2)n1C` (stereo not given), the activation is 1.12%.

Take `Cc1ccccc1C(=O)O`: the activation was -0.39%.

Take `CCOC(=O)C1=C(CC)OC(N)=C(C#N)C1c1ccc(F)cc1F` (stereo not given): the activation was -0.17%.

`Cc1cc(=O)oc2c3c(cc(OCC(=O)NCCC(=O)N[C@@H](C)C(=O)O)c12)OC(C)(C)CC3`: the activation is 47.4% (active).

As to `COc1cccc(NC(=O)CN(C)C(=O)Cc2ccc(Cl)cc2Cl)c1`, the activation is -0.14%.

As for `COCCCNC(=O)C[C@H]1C[C@@]2(C(=O)OC)C(=C[C@H](C(C)(C)C)O[C@@H]2C)N(Cc2ccc(Cl)cc2Cl)C1=O`, the activation is -0.25%.

On to `Cn1cccc1C(=O)NC(=O)COC(=O)Cc1coc2ccc3ccccc3c12`, for which the activation is -3.37%.

Turning to `COc1cccc2sc3cc(NCC[C@@H]4CCCN4C)ccc3c(=O)c12`, the activation was 41.5% (active).

Take `COC(=O)[C@]12C[C@H](CC(=O)NCC34CC5CC(CC(C5)C3)C4)C(=O)N(Cc3ccc(Cl)cc3Cl)C1=C[C@H](COCc1ccccc1)O[C@@H]2C`: the activation is -0.26%.

Regarding `COc1ccccc1CCNC(=O)C1CCN(c2nc(C)cc(C)n2)CC1`, the activation is -0.66%.

For `CC(=O)NN1C(=O)c2ccccc2NC1c1ccccc1` (stereo not given), the activation was 15.6% (active).

With `Cc1cc(C)cc(NC(=O)N2CCC(N(C)CCC(C)C)CC2)c1`, the activation was -0.07%.

Turning to `NS(=O)(=O)c1ccc(NC(=O)/C=C/c2ccccc2Cl)cc1`, the activation was 3.16%.

For `Cc1ccc(C)c(NC(=O)CCS(=O)(=O)c2ccccc2)c1`, the activation is -0.69%.

Turning to `COc1ccc(-n2c(SCC(=O)Nc3ccc4cn[nH]c4c3)nnc2-c2cccnc2)cc1`, the activation is -0.83%.

Take `C/C(N)=C(/C#N)C(=O)COC(=O)c1cc(-c2cccc(Br)c2)nc2ccccc12`: the activation was 0.31%.

For the molecule `N#Cc1ccccc1OC[C@@H](O)CN1CCC(C(O)(c2ccccc2)c2ccccc2)CC1`, the activation was 0.62%.

As to `CC1(C)CN(c2ccc(-c3ccnc4ncnn34)cc2)C1=O`, the activation is 29.6% (active).

Take `C[C@H](C(=O)N(C)c1ccccc1)[C@@H](O)c1ccc2ccccc2c1`: the activation was -0.85%.

In the case of `Cc1cc(-c2nnc(SCC(=O)Nc3ccc(S(N)(=O)=O)cc3)n2N)n[nH]1`, the activation is -0.95%.

As to `Cc1nc(SCC(=O)NC2CCCCC2C)c(C#N)c(C)c1C` (stereo not given), the activation is -0.08%.

As for `Cc1ccc(NC(=O)Nc2cc(C)nn2-c2ccccc2)cc1`, the activation was 0.53%.

With `Cc1ccccc1Cn1nc(C)c(NC(=O)C(F)(F)F)c1C`, the activation is -0.19%.

`Cc1nn2c(=O)cc(COC(=O)c3ccc(NC(=O)C(C)(C)C)cc3)nc2s1`: the activation is -0.47%.

Consider `Cc1ccc(-n2nc(-c3ccco3)cc2C(=O)NCc2cccnc2)cc1`, for which the activation is 0.09%.

`CN(CCO)c1cccc2c1S(=O)(=O)N(Cc1cn(Cc3ccc(C(F)(F)F)cc3)nn1)Cc1ccccc1O2`: the activation is 1.21%.

Turning to `O=C1OCCN1C(=O)[C@H]1[C@H](c2ccccc2)C(c2ccc(F)cc2)=NN1c1ccccc1`, the activation is -23.2%.

As for `Cc1c(C)c2c(OCC(=O)NCCCO)cc3c(c2oc1=O)CCC(C)(C)O3`, the activation is 40.1% (active).

For the molecule `Nc1ccccc1-c1nc2ccncc2[nH]1`, the activation is 86.7% (active).

`CC(C)N1CCCCC(NC(=O)c2ccc3ccccc3c2)C1=O` (stereo not given): the activation is 0.11%.

For the molecule `Cc1c[nH]c2cccc(-c3ccc(Cl)cc3)c12`, the activation is 0.5%.

Regarding `COc1ccnc(C(=O)N2CCC(Oc3cccnc3)CC2)c1`, the activation is 0.48%.

Take `COc1ccc(CN2C(=O)N3Cc4cc(OC)ccc4C3CS2(=O)=O)cc1` (stereo not given): the activation is 0.22%.

As to `CC1CCCN(C(=O)c2cc(-c3ccco3)nc3ccccc23)C1` (stereo not given), the activation was 38.3% (active).

Consider `COC(=O)C12C=C3CC(c4ccccc4)=C3C(=O)N1Cc1[nH]c3ccccc3c1C2` (stereo not given), for which the activation is -0.28%.

With `COC(=O)Cc1nc2c(N)nc(N)nc2[nH]c1=O`, the activation was 29.9% (active).

`COc1cccc(NC(=O)CN(C)C(=O)/C=C/c2cc(OC)ccc2OC)c1`: the activation is 58% (active).

As for `Cc1ccc2cc(C#N)c(NCCNC(=S)NCCCN3CCOCC3)nc2c1`, the activation is 1.07%.

Regarding `C/C=C(/C)C(=O)OC1Cc2c(ccc3ccc(=O)oc23)OC1(C)C` (stereo not given), the activation was 0.3%.

For the molecule `FC(F)(F)c1cccc(Cn2ccc3ccc(-c4ccc5ccn(Cc6ccccc6)c5c4)cc32)c1`, the activation is -1.25%.

As for `COc1ccc(CCNC(=O)Nc2ccc3c(c2)c(=O)n(C)n3C)cc1OC`, the activation is 33.7% (active).

As for `COc1ccc(CN2C/C(=C/c3ccccc3)N3C(=O)C[C@@H](c4ccccc4)N=C23)c(OC)c1`, the activation was -0.63%.

On to `C[C@@H]1C(c2ccc(F)cc2)=NN(c2ccc(Br)cc2)[C@H]1C(=O)N1CCOC1=O`, for which the activation is 37.1% (active).

Consider `Cc1ccsc1-c1cc(C(=O)O)c2c(ccc3ccccc32)n1`, for which the activation was 12.6% (active).

Take `Cc1ccc(Cn2c(C)c3cnn(CC(=O)NCCN4CCOCC4)c(=O)c3c2C)cc1`: the activation was 0%.

As to `CCc1nc(Nc2ccc3nccnc3c2)c2oc3ccccc3c2n1`, the activation is -2.9%.

With `CC1(C)CC(=O)CC2(C1)NCC(c1ccccc1Cl)c1c2[nH]c2ccccc12` (stereo not given), the activation was 0.29%.

Take `O=C(NCc1ccco1)c1cnn2c(C(F)(F)F)cc(-c3ccco3)nc12`: the activation was 0.06%.

Turning to `Cc1ccc2nc(-c3ccc(CN4CCC(n5cc(-c6ccccc6)[nH]c5=O)CC4)cc3)c(-c3ccccc3)nc2c1`, the activation was -16.7%.

For the molecule `C=CCN1C(=O)[C@@H](CC(=O)N2CCN(C(=O)c3ccco3)CC2)[C@]2(C(=O)OC)CCCCC=C12`, the activation is 0.64%.

Turning to `N#Cc1nc(-c2cccc3ccccc23)oc1N`, the activation was 56.1% (active).

Regarding `CCOC(=O)[C@]12CCCC=C1N(Cc1ccc(OC)cc1)C(=O)[C@@H]2CC(=O)N1CCOCC1`, the activation is -0.23%.

`COc1ccc(Cn2cc(CN3[C@@H](CC(C)C)COc4cc(Br)ccc4S3(=O)=O)nn2)cc1`: the activation was 0.02%.

Regarding `COCC(C)OC(=O)c1c(N)n(CCCN2CCOCC2)c2nc3ccccc3nc12` (stereo not given), the activation was 16.3% (active).

Turning to `Cc1c(OC(C)C(=O)N[C@@H](Cc2ccccc2)C(=O)O)ccc2c3c(c(=O)oc12)CCCC3` (stereo not given in full), the activation is -18.9%.

On to `Cc1cc(=O)oc2c3c(cc(OCC(=O)N[C@H](C(=O)O)c4ccccc4)c12)OC(C)(C)CC3`, for which the activation is 47.5% (active).

Turning to `O=C1c2ccccc2NC(c2ccccc2O)N1NS(=O)(=O)c1ccccc1` (stereo not given), the activation is 6.73%.

Turning to `COc1cccc2oc(CCc3ccccc3)cc(=O)c12`, the activation was 2.15%.

As to `C=CCOC/C=C/C#CCN(CC=C)Cc1ccc(OC)cc1OC`, the activation is 0.82%.

`Cc1ccc(OCc2nnc(SC/C=C/c3ccccc3)n2Cc2ccco2)cc1`: the activation was 0.81%.

Regarding `O=C1c2ccccc2NC(c2ccccn2)N1NS(=O)(=O)c1ccccc1` (stereo not given), the activation was 10.7%.

Consider `COc1ccc(/C=C2\CC3(OC(C)=O)CCCN2C3)cc1` (stereo not given), for which the activation was 0.04%.

For `COC(=O)[C@]1(C#N)CC(=O)N(CC2CCCCC2)[C@@H]1c1ccccc1`, the activation was -0.2%.

Turning to `COc1cccc(CNC(=O)CNS(=O)(=O)c2ccc3nc(C)sc3c2)c1OC`, the activation was 0.09%.

As for `Cc1cccc(C)c1NC(=O)C(c1cccc(F)c1)N1CCN(C)CC1` (stereo not given), the activation is -0.04%.

As for `Cc1ccc(S(=O)(=O)Nc2ccc(F)c(S(=O)(=O)N3CCOCC3)c2)cc1`, the activation was -0.78%.

On to `CC1C/C(=N/NC(=O)c2cccs2)CC(C)(C)C1` (stereo not given), for which the activation is 0.16%.

With `O=C(NCCCN1CCCC1=O)c1ccc(S(=O)(=O)Nc2ccccc2)cc1`, the activation was -0.77%.

In the case of `CCOc1ccc(N2C(=O)CC(N(CCc3ccc(OC)c(OC)c3)C(=S)Nc3ccccc3)C2=O)cc1` (stereo not given), the activation was 0.29% and 0.35%.

In the case of `COc1ccc(N2CCN(CCNS(=O)(=O)c3ccc([N+](=O)[O-])cc3)CC2)cc1`, the activation was -0.14%.

With `COc1cc2c(cc1OC)CC1(CCCCC1)N=C2`, the activation was 165% (active).

Take `COC(=O)[C@]12C[C@H](CC(=O)NCc3ccccc3)C(=O)N(Cc3ccccc3)C1=C[C@H](COCc1ccccc1)O[C@@H]2C`: the activation is -0.24%.

In the case of `O=C(c1cc(-c2ccco2)nc2ccccc12)N(Cc1nnc(-c2ccc(Cl)cc2)o1)C1CC1`, the activation was -60.5%.

As to `COc1ccc(CCNC(=O)COC(=O)c2cc(=O)c3ccccc3o2)cc1`, the activation was 0.13%.

Take `Cc1ccc(NC(=S)NNC(=O)CSc2nnc(SCc3ccccc3Cl)s2)cc1`: the activation is 0.76%.

Consider `COc1ccccc1C(=O)Nc1cccc(C(=O)N2CCOCC2)c1`, for which the activation was 0.2%.

For the molecule `CCN1CCCC1CNC(=O)c1ccc2c(c1)NC(=O)/C(=C\c1ccccc1F)S2` (stereo not given), the activation was 0.44%.

Consider `CCc1nc(Nc2ccc(NC(C)=O)cc2)c2oc3ccccc3c2n1`, for which the activation is 172% (active).
